The values that follow come from paper PMC4336329 (PLoS ONE, 2015).

The structures appear in SMILES notation. In all, about 310,000 compounds went through this assay and about 2,200 (0.71%) showed an effect of 50% or more. Effects have a minus sign here. The sample holds strong results, similar compounds and a random draw of the others, so the mix is not that of the screen.

The target of the assay is human ether-à-go-go-related gene (hERG) potassium channel (human, UniProt Q12809). The assay is described as follows: primary screen, population patch clamp on CHO cells stably expressing hERG; higher = less effect of the substance.
human ether-à-go-go-related gene (hERG) potassium channel, sequence (Q12809 whole entry, looked up): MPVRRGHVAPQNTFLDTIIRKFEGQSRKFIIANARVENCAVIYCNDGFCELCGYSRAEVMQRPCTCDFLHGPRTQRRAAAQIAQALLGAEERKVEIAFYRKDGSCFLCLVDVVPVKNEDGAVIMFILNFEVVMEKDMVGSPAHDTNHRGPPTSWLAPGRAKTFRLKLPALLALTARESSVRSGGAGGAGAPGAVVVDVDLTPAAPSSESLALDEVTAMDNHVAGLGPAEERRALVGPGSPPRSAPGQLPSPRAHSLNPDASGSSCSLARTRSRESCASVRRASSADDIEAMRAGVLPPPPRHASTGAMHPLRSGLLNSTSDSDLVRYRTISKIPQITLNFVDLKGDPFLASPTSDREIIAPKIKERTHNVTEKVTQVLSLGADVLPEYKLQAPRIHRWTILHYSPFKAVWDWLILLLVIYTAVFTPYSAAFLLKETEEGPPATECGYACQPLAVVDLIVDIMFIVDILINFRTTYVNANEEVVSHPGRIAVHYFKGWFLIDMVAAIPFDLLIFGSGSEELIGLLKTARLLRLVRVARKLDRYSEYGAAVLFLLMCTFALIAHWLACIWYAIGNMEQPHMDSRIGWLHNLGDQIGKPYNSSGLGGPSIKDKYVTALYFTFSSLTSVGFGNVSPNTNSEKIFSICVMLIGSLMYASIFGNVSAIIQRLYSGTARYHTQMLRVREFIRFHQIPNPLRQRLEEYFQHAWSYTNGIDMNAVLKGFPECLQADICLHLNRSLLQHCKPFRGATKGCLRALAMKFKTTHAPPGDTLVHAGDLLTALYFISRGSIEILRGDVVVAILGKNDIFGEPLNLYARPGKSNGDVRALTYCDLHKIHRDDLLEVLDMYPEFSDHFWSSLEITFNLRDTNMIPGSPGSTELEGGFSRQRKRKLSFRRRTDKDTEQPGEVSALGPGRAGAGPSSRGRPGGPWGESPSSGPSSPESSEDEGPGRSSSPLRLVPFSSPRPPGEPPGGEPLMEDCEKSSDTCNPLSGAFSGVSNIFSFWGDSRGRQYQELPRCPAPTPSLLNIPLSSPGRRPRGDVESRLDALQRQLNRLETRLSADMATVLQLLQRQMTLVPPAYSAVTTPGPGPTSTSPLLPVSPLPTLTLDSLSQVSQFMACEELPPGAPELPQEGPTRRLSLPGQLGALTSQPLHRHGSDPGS
In the case of `Cc1ccc(-c2nc(N3CCN(C)CC3)c3ccccc3n2)cc1.Cl`, the “hERG current change (%, negative = inhibition) at 1uM” value is 3.62%. Next, `N#Cc1ccccc1OCC(=O)N1N=C(c2cccs2)CC1c1ccco1` (stereo not shown): -1.57%.

Consider `C#CCn1c(=NC(=O)c2ccccc2[N+](=O)[O-])sc2cc(S(C)(=O)=O)ccc21`, for which the “hERG current change (%, negative = inhibition) at 1uM” value is given as 13.3%.

As for `Cc1ccc(NC(=O)CSc2nnc(-c3ccco3)o2)c(C)c1`, the “hERG current change (%, negative = inhibition) at 1uM” value was 17.5%. Then `O=S(=O)(NCC(c1cccnc1)N1CCN(Cc2ccccc2)CC1)c1ccc(F)cc1` (stereo not shown), with -42.6%. Then `Cc1ccc(COC(=O)c2cc([N+](=O)[O-])ccc2N2CCOCC2)cc1`, with -21%. Then `CSCCC(NC(=O)COc1ccccc1)C(=O)NCCOc1ccc(C)cc1` (stereo not shown), with 3.41%.

`Cc1ccc(-c2nc3ccccc3[nH]2)cc1NC(=S)NC(=O)c1ccccc1Br`: the “hERG current change (%, negative = inhibition) at 1uM” value was determined as 8.3%. Next, `Cc1ccc2nc3c(cc(C(=O)NCC4CCCO4)c(=N)n3CCCOC(C)C)c(=O)n2c1` (stereo not shown): -72.5%; `CCOc1ccc(S(=O)(=O)NN=C2CCN(C(C)=O)CC2)cc1`: 2.55%. Turning to `Cc1nc2ccc([N+](=O)[O-])cc2c(=O)n1Cc1ccc(Cl)cc1`, the “hERG current change (%, negative = inhibition) at 1uM” value was 10.5%.

As to `O=C(NN1C(=O)c2ccccc2NC1c1ccco1)c1ccc(Br)cc1` (stereo not shown), the “hERG current change (%, negative = inhibition) at 1uM” value is reported as -50.4%. Regarding `NC(=O)c1sc2nc(N3CCCCC3)c3c(c2c1N)CCCC3`, the “hERG current change (%, negative = inhibition) at 1uM” value is on record as 4.86%.

Take `CCOC(=O)CON1C(=O)C(C)(C)N(OCC(=O)OCC)C(=O)C1(C)C`: the “hERG current change (%, negative = inhibition) at 1uM” value was 15.7%. `CCOC(=O)C1(CCOc2ccccc2)CCN(Cc2ccc(C#CCCO)cc2)CC1`: the “hERG current change (%, negative = inhibition) at 1uM” value is 0.161%.

As for `COC(=O)COc1ccc(S(=O)(=O)N2CCOCC2)cc1`, the “hERG current change (%, negative = inhibition) at 1uM” value was 13.1%. Then `Cc1nc(N2CCN(C(=O)COc3ccccc3)CC2)c2c(C)c(C)sc2n1.Cl`, with -29.3%.

As to `O=C(NCCCCc1ccccc1)C12CN(Cc3ccccc3)CC1C(c1cccc([N+](=O)[O-])c1)=NO2` (stereo not shown), the “hERG current change (%, negative = inhibition) at 1uM” value is 10.9%. Then `CCCCCOc1ccc(CSC(=N)N)cc1[N+](=O)[O-].Cl`, with -3.45%; and `c1ccc(CN2C3=NCCN3c3ccccc32)cc1`, with 2.38%; and `CCc1ccc2oc(C(=O)N3CCN(c4ccccc4OC)CC3)cc(=O)c2c1`, with -57.4%. Then `CC(C)(C)c1ccc(OC(=O)c2ccc(-n3cncn3)nc2)cc1`, with 10.9%; and `Cc1ccsc1C(=O)C1CCCN(Cc2ccn[nH]2)C1` (stereo not shown), with 9.05%. As for `O=C(NCc1n[nH]c(=S)n1-c1cccc(Cl)c1)c1ccc(S(=O)(=O)N2CCCCC2)cc1`, the “hERG current change (%, negative = inhibition) at 1uM” value came out at 13.6%. Next, `CCOc1ccc(CN2CCN(Cc3cccc4c3OCO4)CC2CCO)cc1` (stereo not shown): -64.9%; `O=C(CCn1c(=O)[nH]c2ccsc2c1=O)N1CCN(c2cccc(Cl)c2)CC1`: -6.52%; `CCCCCCCN1C2=NCCN2c2ccccc21.Cl`: -60.7%. As for `Cn1c(N)c(C(=O)COc2ccc(Cl)cc2Cl)c(=O)n(C)c1=O`, the “hERG current change (%, negative = inhibition) at 1uM” value was 12.3%. Turning to `COc1cc(CN2CCC(CO)(CCOc3ccccc3)CC2)cc(OC)c1`, the “hERG current change (%, negative = inhibition) at 1uM” value was -8.26%. For `CC[n+]1c(/C=C/N(C)c2ccccc2)oc2ccccc21.O=S(=O)([O-])CCO`, the “hERG current change (%, negative = inhibition) at 1uM” value amounted to 12%. Regarding `O=C(COc1nncc2ccccc12)NCCC1=CCCCC1`, the “hERG current change (%, negative = inhibition) at 1uM” value came out at 9.4%.

Consider `CCn1c2nc(SCCN3CCOCC3)nnc2c2cc(C)cc(C)c21`, for which the “hERG current change (%, negative = inhibition) at 1uM” value is reported as -69.2%. On to `CCOC(=O)c1cnc2c(OC)cccc2c1NCc1cccnc1`, for which the “hERG current change (%, negative = inhibition) at 1uM” value is recorded as -68.1%. Next, `CCN(CC(=O)Nc1c(F)cccc1F)C(=O)c1ccc2ncsc2c1`: 12.3%. Next, `C[C@@H]1CN(Cc2nc(Cc3ccccc3F)no2)C[C@H](C)O1`: 8.68%.

Take `CC1CCC/C(=C\Nc2ccc(C(=O)O)c(O)c2)C1=O` (stereo not shown): the “hERG current change (%, negative = inhibition) at 1uM” value is on record as 9.19%.

Turning to `Cc1ccc(Cl)cc1N1CCN(S(=O)(=O)c2cnc[nH]2)CC1`, the “hERG current change (%, negative = inhibition) at 1uM” value amounted to 1.64%.

On to `Cc1cc(Cl)c2oc(C(=O)N3CCN(c4cccc(C)n4)CC3)c(C)c2c1`, for which the “hERG current change (%, negative = inhibition) at 1uM” value was 14%. Next, `COc1ccc(-n2c(-c3ccc(Br)cc3)c[n+]3c2CCC3)cc1.[Br-]`: -21%. Consider `CCc1ccccc1NC(=O)CCNS(=O)(=O)c1cc(Br)cnc1N`, for which the “hERG current change (%, negative = inhibition) at 1uM” value is recorded as 0.979%.

`O=C1N(C2CCCC2)C[C@@H]2C[C@@H](c3cccn3-c3ccccn3)N3CCC[C@@]123`: the “hERG current change (%, negative = inhibition) at 1uM” value is listed as -28.9%.

Turning to `O=C(NCc1ccccc1)/C(=C\c1ccc([N+](=O)[O-])cc1)NC(=O)c1ccco1`, the “hERG current change (%, negative = inhibition) at 1uM” value was -19.6%. Then `Br.O=C(CN1CCCCC1)c1ccc(OC(F)F)cc1`, with -63.4%; and `O=c1cc(CN2CCN(C/C=C/c3ccccc3)CC2)c2cc(O)c(-c3ccccc3)cc2o1`, with 12.8%. On to `CCCCNC(=O)c1cc2c(=O)n3cccc(C)c3nc2n(CCN2CCOCC2)c1=N`, for which the “hERG current change (%, negative = inhibition) at 1uM” value is -92.4%. Then `COc1ccc(OCC(O)CN2CCNCC2)cc1.Cl` (stereo not shown), with 14.6%; and `CC(=O)NC(NC(C)=O)c1ccc(Br)cc1`, with -1.9%.

As to `O=C(CCN1C(=O)C2C3CCC(C3)C2C1=O)Nc1cccc(Cl)c1` (stereo not shown), the “hERG current change (%, negative = inhibition) at 1uM” value is 4.67%. Then `COc1cc2c3nnc(-c4ccc(F)cc4)c-3cn(Cc3ccc(C)cc3)c2cc1OC`, with 13.5%; and `CCC(=O)Nc1ccc(S(=O)(=O)Nc2cccc(C)c2)cc1OC`, with 6.57%; and `Cc1ccc(CNC(=O)c2cc3c(=O)n4ccccc4nc3n(CC3CCCO3)c2=N)cc1` (stereo not shown), with -85.7%. Next, `c1ccc(OCc2nn3c(-c4ccccn4)nnc3s2)cc1`: 12.2%; `O=C(C[n+]1cccc2ccccc21)c1ccccc1.[Br-]`: 8.9%. Take `COc1cccc(-c2nc3n(n2)C(c2cccs2)C(C(=O)Nc2cccnc2)=C(C)N3)c1` (stereo not shown): the “hERG current change (%, negative = inhibition) at 1uM” value is recorded as -51.2%. On to `COc1ccc(CN2CCN(CCc3ccccc3)C(CCO)C2)c(O)c1` (stereo not shown), for which the “hERG current change (%, negative = inhibition) at 1uM” value came to -26.9%.
